In PubChem BioAssay (NCATS) one finds activity, negative = inhibition and Potency data, which are given here for 6 compounds.

A short description of experiment [1]: qHTS profiling for inhibitors of Plasmodium falciparum proliferation (AID 504749).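 For activity, negative = inhibition: 0% = DMSO vehicle and full inhibition = artemisinin control.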 Note: nearly all actives have a fitted effect of over 60% in size. The conditions noted are these: P. falciparum in erythrocytes, SYBR Green DNA, 72 h, at 28.7 µM (top of the series). Summed up:
(§1)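 SYBR Green fluorescence (ex 485 nm, em 535 nm) reports parasite DNA after 72 h compound exposure of infected red cells at 0.3% parasitemia, 2.5% hematocrit; signal normalized to 0.29 uM artemisinin and vehicle wells.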
A general note: In qHTS, concentration-response curves come from the screen itself.

A further experiment has as its system 3D7. Described as above. The conditions noted are these: P. falciparum in erythrocytes, SYBR Green DNA, 72 h; series mostly up to 28.7 µM. Summed up:
as §1

A further experiment concerns 7G8. The description is as above. The conditions noted are these: P. falciparum in erythrocytes, SYBR Green DNA, 72 h; series mostly up to 28.7 µM. A digest of the protocol:
as §1

For a further experiment, the system named is AA1029. The description is as above. Particulars: P. falciparum in erythrocytes, SYBR Green DNA, 72 h; series mostly up to 28.7 µM. Summed up:
as §1

For a further experiment, the system named is AS120. The description is as above. Particulars: P. falciparum in erythrocytes, SYBR Green DNA, 72 h; series mostly up to 28.7 µM. Summed up: as §1
For the next experiment, the system named is ATS189. The description is as above. Particulars: P. falciparum in erythrocytes, SYBR Green DNA, 72 h; series mostly up to 28.7 µM. A digest of the protocol: as §1
The next experiment has as its system ATS95. The description is as above. The conditions noted are these: P. falciparum in erythrocytes, SYBR Green DNA, 72 h; series mostly up to 28.7 µM. Summed up: as §1
The next experiment concerns C2A. Described as above. The conditions noted are these: P. falciparum in erythrocytes, SYBR Green DNA, 72 h; series mostly up to 28.7 µM. A digest of the protocol:
as §1

The subject of a further experiment is CP185. The description is as above. The conditions noted are these: P. falciparum in erythrocytes, SYBR Green DNA, 72 h; series mostly up to 28.7 µM. A digest of the protocol:
as §1

The test system of another experiment is CP191. The description is as above. The conditions noted are these: P. falciparum in erythrocytes, SYBR Green DNA, 72 h; series mostly up to 28.7 µM. Summed up: as §1
Another experiment deals with CP217. The experiment is described as above. The conditions noted are these: P. falciparum in erythrocytes, SYBR Green DNA, 72 h; series mostly up to 28.7 µM. Summed up:
as §1

For another experiment, the system named is CP237. The experiment is described as above. The conditions noted are these: P. falciparum in erythrocytes, SYBR Green DNA, 72 h; series mostly up to 28.7 µM. A digest of the protocol:
as §1

The test system of a further experiment is CP201. Described as above. The conditions noted are these: P. falciparum in erythrocytes, SYBR Green DNA, 72 h; series mostly up to 28.7 µM. A digest of the protocol:
as §1

The subject of a further experiment is CP203. Described as above. Particulars: P. falciparum in erythrocytes, SYBR Green DNA, 72 h; series mostly up to 28.7 µM. A digest of the protocol:
as §1

For another experiment, the system named is CP211. The experiment is described as above. Particulars: P. falciparum in erythrocytes, SYBR Green DNA, 72 h; series mostly up to 28.7 µM. A digest of the protocol: as §1
The next experiment concerns CP192. The experiment is described as above. Particulars: P. falciparum in erythrocytes, SYBR Green DNA, 72 h; series mostly up to 28.7 µM. Summed up: as §1
Another experiment deals with CP194. Described as above. Particulars: P. falciparum in erythrocytes, SYBR Green DNA, 72 h; series mostly up to 28.7 µM. A digest of the protocol:
as §1

The subject of the next experiment is CP215. Described as above. Particulars: P. falciparum in erythrocytes, SYBR Green DNA, 72 h; series mostly up to 28.7 µM. A digest of the protocol:
as §1

Records with an inconclusive call do not appear. Values without a mark were called inactive. Calls of active or inactive are those of the source. Calls come from the whole dose curve; as a rule, active = well fitted inhibition curve with a large enough effect; inconclusive = small, poorly fitted or top-dose-only effect; inactive = flat fitted curve, though single readings scatter.
Potency is the fitted concentration of half-maximal effect.

`NC(=O)C(=O)N/N=C/c1ccc([N+](=O)[O-])o1`: the activity, negative = inhibition in [1] (parasite line A) is -26.1%; in [1] (parasite line B), -11.4%. The Potency entry in the experiment on 3D7, in the experiment on 7G8, in the experiment on AA1029, with AS120, in the experiment with ATS189 and with ATS95 was “inactive” each time. For the same compound, the Potency entry in the experiment with C2A, in the experiment on CP185, with CP191, with CP217 and in the experiment with CP237 was “inactive” throughout.

As to `OC(CCN1CCCCC1)(c1ccccc1)c1ccccc1`, the activity, negative = inhibition in [1] (parasite line A) is 0.409%; in [1] (parasite line B) it was -16.8%. Further, the Potency result with 3D7, in the experiment on CP201 and in the experiment with CP211 was “inactive” each time. For the same compound, the Potency in the experiment on 7G8 is 11.2 µM (active); in the experiment with AA1029 it was 7.94 µM (active); in the experiment on AS120, 11.2 µM (active); in the experiment with ATS95 it was 8.91 µM (active); in the experiment with CP203, 16.9 µM (active); with CP237 it was 4.47 µM (active).

Consider `Cc1ccc(C(=O)C(C)CN2CCCCC2)cc1` (stereo not drawn), for which the values for the activity, negative = inhibition in [1] (parasite line A) and in [1] (parasite line B) were 1.87% and 6.22%, respectively. In addition, the Potency result in the experiment on 3D7, in the experiment on AA1029, in the experiment on AS120, with ATS95, in the experiment with C2A and in the experiment on CP185 was “inactive” throughout. For the same compound, the Potency entry with CP192, in the experiment on CP194, with CP201, in the experiment with CP203, in the experiment with CP211 and in the experiment with CP215 was “inactive” each time. Besides, the Potency entry in the experiment on CP217 and in the experiment on CP237 was “inactive” throughout. Also, the Potency with 7G8 is 11.2 µM (active).

Take `CC(Cc1cccc(C(F)(F)F)c1)NCCOC(=O)c1ccccc1` (stereo not drawn): the activity, negative = inhibition in [1] (parasite line A) was 15.8%; in experiment [1] (parasite line B), 6.99%. For the same compound, the Potency entry in the experiment on 3D7, in the experiment on AA1029, with AS120, in the experiment with ATS189, with ATS95 and with C2A was “inactive” in each case. Also, the Potency entry with CP185, in the experiment on CP191, in the experiment on CP192, in the experiment on CP201, with CP211 and with CP215 was “inactive” each time. Moreover, in the experiment with CP217, the Potency result is “inactive”. Moreover, the Potency in the experiment with 7G8 is 8.91 µM (active).

In the case of `O=C1CCC(c2ccc(-n3ccnc3)cc2)=NN1`, the activity, negative = inhibition was 16% in experiment [1] (parasite line A) and 14.3% in [1] (parasite line B). Further, the Potency entry with 3D7, with 7G8, in the experiment with AA1029, in the experiment on AS120, in the experiment on ATS189 and with ATS95 was “inactive” throughout. The Potency entry in the experiment on C2A, in the experiment with CP185, in the experiment with CP191, in the experiment on CP192, with CP194 and in the experiment with CP201 was “inactive” in each case. The Potency entry with CP211, in the experiment with CP215, in the experiment with CP217 and with CP237 was “inactive” in each case.

As for `O=C(Nc1ccc(Cl)c(Cl)c1)C1CC1`, the activity, negative = inhibition in [1] (parasite line A) is -11.1%; in experiment [1] (parasite line B) it was -1.73%. The Potency result with 3D7, in the experiment with 7G8, with AA1029, with AS120, with ATS189 and in the experiment on ATS95 was “inactive” in each case. In addition, the Potency entry with C2A, with CP185, with CP191, in the experiment with CP192, in the experiment with CP194 and in the experiment with CP201 was “inactive” throughout. For the same compound, the Potency result in the experiment with CP211, in the experiment with CP215, with CP217 and in the experiment on CP237 was “inactive” each time.
